# Source: PubChem BioAssay AID743135 (Broad Institute, 2013)
# Results filed as inconclusive are left out. Active and inactive are the calls of the source.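 The calls were made as follows: active = fitted drop in cell viability signal with half-maximal potency at most twice the top valid dose; inconclusive = flat fit with a 30 to 70% drop, or poor fit; inactive = opposite direction, flat within 30%, or potency beyond limit.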
# Assay: HEK293 cell cytotoxicity, dose response, cytotoxicity control, ATP luminescence, dry powder, Set3, 50 µM top (AID 743135)
# Conditions: HEK293T viability, CellTiter-Glo ATP luminescence, 72 h; series mostly up to 50 µM; activity change, negative = cytotoxicity: at the top concentration
SMILES,"activity change, negative = cytotoxicity",outcome
Cc1c(C(=O)O)sc2nc(/C=C/c3ccc4ccccc4c3)[nH]c(=O)c12,7.22% (inactive),
Cc1c(C(=O)O)sc2nc(/C=C/c3cccc(N4CCNCC4)c3)[nH]c(=O)c12,-0.926% (inactive),
Cc1c(C(=O)O)sc2nc(/C=C/c3cnc4ccccc4c3)[nH]c(=O)c12,-23.6% (inactive),
Cc1c(C(=O)O)sc2nc(/C=C/c3cccc(N4CCOCC4)n3)[nH]c(=O)c12,0.269% (inactive),
Cc1c(C(=O)O)sc2nc(/C=C/c3cccc(C(F)(F)F)c3)[nH]c(=O)c12,-4.4% (inactive),
Cc1c(C(=O)O)sc2nc(/C=C/c3cccc(C(=O)O)c3)[nH]c(=O)c12,-4.26% (inactive),
Cc1c(C(=O)O)sc2nc(/C=C/c3ccnc4ccccc34)[nH]c(=O)c12,0.42% (inactive),
COc1cccc(/C=C/c2nc3sc(C(=O)O)c(C)c3c(=O)[nH]2)c1,2.64% (inactive),
Cc1c(C(=O)O)sc2nc(/C=C/c3cccc(=O)[nH]3)[nH]c(=O)c12,-5.21% (inactive),
Cc1c(C(=O)O)sc2nc(/C=C/c3cccc(O)c3)[nH]c(=O)c12,,inactive
Cc1c(C(=O)O)sc2nc(/C=C/c3ccc4[nH]ccc4n3)[nH]c(=O)c12,-5.92% [at 12 µM] (inactive),
Cc1c(C(=O)O)sc2nc(/C=C/c3ccc4cc[nH]c4c3)[nH]c(=O)c12,-15% (inactive),
Cc1c(C(=O)O)sc2nc(/C=C/c3cccnc3N)[nH]c(=O)c12,-17.4% [at 12 µM] (inactive),
